# The sample as a whole holds a higher share of hits than the screen did.
# Methyltransferases: Primary Screen for Target Class Profiling of Small Molecule Inhibitors of Methyltransferases; purified enzyme, MTase-Glo SAH luminescence; active compounds read low; calls only at 40 µM; 3.9% of 25,000 active; AID 1745853, 2022; call rule not given here
#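 Each enzyme was reacted with SAM and its substrate, with compounds tested once at 40 uM; SAH formed was read by MTase-Glo luminescence.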
# * marks the source's active call; other numbers are inactive results; i = inactive; + = active, no number. % is scaled to controls: 0 for no effect and ±100 for the full control effect.
SMILES,Methyltransferases
CC(C)CCN1C(=O)c2ccccc2CC1(C)C(=O)NC1CCCCCC1 (stereo not drawn),i
CC1(C)CC[C@@]2(C(=O)O[C@@H]3O[C@H](CO)[C@@H](O)[C@H](O)[C@H]3O)C(C1)C1=CCC3[C@@]4(C)CC[C@@H](O[C@@H]5O[C@H](C(=O)O)[C@@H](O[C@@H]6OC[C@@H](O)[C@H](O)[C@H]6O)[C@H](O[C@@H]6OC[C@](O)(CO)[C@H]6O)[C@H]5O)C(C)(C)C4CC[C@@]3(C)[C@]1(C)C[C@H]2O (stereo partly drawn),i
COc1cc2c(cc1OC)CN(CCc1ccc(NC(=O)c3cccc4c(=O)c5cccc(OC)c5[nH]c34)cc1)CC2,+
CCn1c(CN(C)C)nnc1C1CCN(C(=O)Cn2nc(C)cc2N)CC1,i
CCc1cccc(N2C(=O)c3cc(-c4ccccc4)nn3CC2(C)C(=O)NCc2ccccc2)c1 (stereo not drawn),i
NC(=NCCCCCCN=C(N)/N=C(\N)Nc1ccc(Cl)cc1)/N=C(\N)Nc1ccc(Cl)cc1,+
CCCn1c(=O)c2ccc(C(=O)NCC(C)C)cc2n2c(=O)n(CC(=O)NCc3ccccc3)nc12,i
O=C(O)c1ccc(CC2CCN(Cc3ccccn3)C2)cc1 (stereo not drawn),i
CC1(C(=O)NCc2ccccc2)Cn2c(cc3ccccc32)C(=O)N1Cc1cccc(Br)c1 (stereo not drawn),i
Cc1nc2ccccc2n1CCNS(=O)(=O)c1cccc(Cl)c1,i
CCOc1ccc(CN2C(=O)c3cc4sccc4n3CC2(C)C(=O)NC2CCCCCC2)cc1 (stereo not drawn),i
CC1=CC(=O)[C@H]2C(C)(C)CCC[C@]2(C)[C@@]1(O)CO,i
CCN1C(=O)c2c(C(=O)NCc3ccc(Cl)cc3)ncn2CC1(C)C(=O)NC1CCCC1 (stereo not drawn),i
CC(C)CCNC(=O)[C@H]1CN(Cc2ccccc2)C[C@H]1C(=O)O,i
CC1(C)CCC(CN2CCN(c3ccc(C(=O)NS(=O)(=O)c4ccc(NCC5CCOCC5)c([N+](=O)[O-])c4)c(Oc4cnc5[nH]ccc5c4)c3)CC2)=C(c2ccc(Cl)cc2)C1,+
Cc1ccc(-c2ncccc2CNS(=O)(=O)c2ccc(C#N)cc2)cc1,i
Cc1ccc(C(=O)Cn2nc3n(CC(C)C)c(=O)c4ccccc4n3c2=O)cc1,i
CCC(C)NC(=O)c1ccc2c(=O)n(CC(C)C)c3nn(Cc4cccc(C)c4)c(=O)n3c2c1 (stereo not drawn),i
CS(=O)(=O)N(C1CC1)C1CCOC2(CCN(C(=O)NCc3ccccc3)CC2)C1 (stereo not drawn),i
Cc1cccc(Nc2nc(-c3ccncc3)cs2)c1,+
OC[C@@]1(O)CO[C@H](OC[C@H]2O[C@@H](OCCc3ccccc3)[C@H](O)[C@@H](O)[C@@H]2O)[C@@H]1O,i
CC(C)c1c2cc(-c3ccnc(NC4CCC(NC5CCOCC5)CC4)n3)ccc2nn1C (stereo not drawn),+
CCCn1c(=O)c2ccc(Cl)cc2n2c(=O)n(CC(=O)N3CCN(c4ccc(F)cc4)CC3)nc12,i
CC1(O)CC(O)C2C(C(=O)O)=COC(OC3OC(CO)C(O)C(O)C3OC(=O)/C=C/c3ccc(O)cc3)C21 (stereo not drawn),i
Cc1ccc(NC(=O)N2CCCN(CCn3nc4n(c3=O)CCCC4)CC2)cc1F,i
SMILES,Methyltransferases
C/C(=C\CCC(C)C1=CCC2(C)OC3=C(CC12)C(=O)C(O)CC3)CO (stereo not drawn),i
Cc1[nH]c(/C=C2\C(=O)Nc3ccc(S(=O)(=O)N(C)c4cccc(Cl)c4)cc32)c(C)c1C(=O)N1CCN(C)CC1,+
CC1=CC(=O)CC(C)(C)C1CCC(C)O[C@@H]1O[C@H](CO[C@@H]2OC[C@@H](O)[C@H](O)[C@H]2O)[C@@H](O)[C@H](O)[C@H]1O (stereo partly drawn),+
CCOC(=O)c1cc2n(n1)CC(C)(C(=O)NCc1ccccc1)N(CCc1ccc(OCC)cc1)C2=O (stereo not drawn),i
C=C(C(=O)O)C1CC(O)C2(C)CCCC(=C)C2C1 (stereo not drawn),+
Cc1ccc(CNC(=O)CCc2nnc3n(CCC(C)C)c(=O)c4ccccc4n23)cc1,i
C/C=C/C=C/C=C/C(=O)O[C@@H]1C=C(CO)[C@](O)(CO)[C@@]2(C)CCCC(C)(C)[C@H]12,i
CC1(C(=O)NC2CCCC2)Cn2c(nc3ccccc32)C(=O)N1CCc1ccccc1 (stereo not drawn),i
CC1OC(OC2C(OC(=O)[C@]34CCC(C)(C)C[C@H]3C3=CCC5[C@@]6(C)CC[C@H](OC7OC(C(=O)O)C(O)C(O)C7O)C(C)(C)C6CC[C@@]5(C)[C@]3(C)CC4O)OC(CO)C2O)C(O)C(O)C1OC1OCC(O)C(O)C1O (stereo partly drawn),+
Cc1nc(N2CCC(NC(=O)c3sccc3C)CC2)cc(C(F)(F)F)n1,i
CC(C)OC(=O)C(C)Oc1ccc2c(-c3ccccc3)cc(=O)oc2c1 (stereo not drawn),i
COc1ccccc1CNC(=O)c1ccc2c(=O)nc3c(-c4ccc(C)cc4)n[nH]n3c2c1,i
Cc1ccc(-c2nc(CN3CCCC3=O)no2)cc1,i
CCc1cc2c(cc3n2CC(C)(C(=O)NC2CCCCC2)N(CCCN2CCCCC2)C3=O)s1 (stereo not drawn),i
CC(C)C1c2cccn2CCN1C(=O)Nc1ccccc1Br (stereo not drawn),i
O=S(=O)(c1ccccc1)c1nnn2c1nc(N1CCCCC1)c1ccccc12,i
Cn1c(=O)n(C)c2cc(S(=O)(=O)N3CCN(C4CCCCC4)CC3)ccc21,+
C=C1C(=O)O[C@H]2[C@H]1[C@@H](OC(=O)C(C)CO)C[C@@]1(C)[C@H](O)CCC(=O)[C@H]21 (stereo partly drawn),i
CN(CC(=O)Nc1cccc(F)c1)S(=O)(=O)c1ccc2[nH]c3c(c2c1)CCCC3,i
